# From PubChem BioAssay (EPA / NIEHS)
# Some compounds were tested as several samples or in several runs, with calls that do not always agree. The source made the active and inactive calls. How the source made its calls: active means hit-call score of the fitted dose curve at least 0.9, where 1 is the maximum; inactive means score below 0.9.
# Read-out: Human Leukocyte Antigen - DR isotype (HLADR), HLA-DRA (gene 3122)
# Assay: BSK_3C_HLADR: BioMAP Diversity Plus: 3C Assay for Human Leukocyte Antigen - DR isotype (HLADR) Biomarker Activity (AID 2283019)
# Settings: primary human endothelial cells (HUVEC); actives raise or lower the signal
# Procedure: BSK_3C is a cell-based, multiplexed-readout assay that uses umbilical vein endothelium, a human vascular primary cell, with measurements taken at 24 hours after chemical dosing in a 96-well plate.BSK_3C_HLADR is an assay component measured in the BSK_3C assay. It measures HLA-DR antibody related to regulation of gene expression using ELISA technology.Data from the assay component BSK_3C_HLADR was analyzed into 1 assay endpoint. This assay endpoint, BSK_3C_HLADR, was analyzed with bidirectional fitting relative to DMSO as the negative control and baseline of activity. Using a type of binding reporter, gain or loss-of-signal activity can be used to understand changes in the signaling as they relate to the gene HLA-DRA. Furthermore, this assay endpoint can be referred to as a primary readout, because this assay has produced multiple assay endpoints where this one serves a signaling function. To generalize the intended target to other relatable targets, this assay endpoint is annotated to the cell adhesion molecules intended target family, where the subfamily is MHC Class II.
# The levels of cell surface (or secreted, indicated by the prefix "s") biomarker endpoints were measured by ELISA. Overt cytotoxicity to cells in confluent adherent cultures (all systems other than the BT system) was assessed by measuring total protein levels using sulforhodamine B (SRB) staining in parallel cultures at the time of biomarker measurements, indicated as SRB endpoints. For proliferation assays for adherent cell types, individual cell types are cultured at sub-confluence and relative cell numbers quantified by SRB staining at time points optimized for each system (48 h: 3C and CASM3C systems; 72 h: BT and HDF3CGF systems; 96 h: SAg system). SRB was performed by staining cells with 0.1% SRB after fixation with 10% TCA and reading wells at 560 nm.Viability and proliferation of PBMC (T cells) was quantified by Alamar Blue reduction for the SAg and BT systems. For PBMC viability (referred to as PBMC Cytotoxicity within the assay endpoint names), cells were plated (75,000/well in a 96-well plate) and then chemical samples added for 1 h before addition of activators, SEB and TSST-1 (20 ng/mL final concentration each). Cells were incubated for 90 h. Then, Alamar Blue (20 uL/well) (Invitrogen, Cat DAL1100) was added for 6 h, and the plates were read with a fluorescence microplate reader at 546/580 nm (excitation/emission). For PBMC proliferation, cells were plated and activated as above but incubated for only 16 h prior to addition of Alamar Blue. Plates were read after 6 h.
Structure (SMILES),outcome,AC50
OC[C@H]1O[C@@](CO)(O[C@H]2O[C@H](CO)[C@@H](O)[C@H](O)[C@H]2O)[C@@H](O)[C@@H]1O,inactive,
CCc1cccc(CC)c1N,inactive,
OCCNCCO,inactive,
Cc1ccc(S(=O)(=O)NC(=O)NN2CCCCCC2)cc1,inactive,
CCCCCCCCCC,inactive,
O=C(NO)C1(NS(=O)(=O)c2ccc(Oc3ccc(F)cc3)cc2)CCOCC1,inactive,
CCCCC(CC)C(=O)OCCOCCOCCOC(=O)C(CC)CCCC (stereo not given),inactive,
O=C(O)c1cccc(C[C@@H]2COc3ccc(OCc4nc5cc(F)ccc5s4)cc3[C@@H]2O)c1,inactive,
CCCCCOC(C)=O,inactive,
OCCC(F)(F)C(F)(F)C(F)(F)C(F)(F)F,inactive,
CCCCCCOC(=O)CC(CC(=O)OCCCCCC)(OC(=O)CCC)C(=O)OCCCCCC,inactive,
CCCOc1ccc(S(=O)(=O)N2CCN(CC)CC2)cc1-c1nc2c(CC)n(Cc3ccccn3)nc2c(=O)[nH]1,inactive,
O=C(Cl)C(F)(F)C(F)(F)C(F)(F)C(=O)Cl,inactive,
O=S(=O)(O)c1ccc(N=Nc2c(O)ccc3cc(S(=O)(=O)O)ccc23)cc1,inactive,
CC(=O)c1ccccc1,inactive,
c1ccc(C(O[C@@H]2CCCN(CCc3ccc4c(c3)OCO4)C2)c2ccccc2)cc1,,30.8 µM (active)
OC[C@H]1O[C@@H]2O[C@H]3[C@H](O)[C@@H](O)[C@@H](O[C@H]4[C@H](O)[C@@H](O)[C@@H](O[C@H]5[C@H](O)[C@@H](O)[C@@H](O[C@H]6[C@H](O)[C@@H](O)[C@@H](O[C@H]7[C@H](O)[C@@H](O)[C@@H](O[C@H]1[C@H](O)[C@H]2O)O[C@@H]7CO)O[C@@H]6CO)O[C@@H]5CO)O[C@@H]4CO)O[C@@H]3CO,inactive,
C[Si](C)(C)C(F)(F)C(F)(F)C(F)(F)F,inactive,
Cn1c(=O)c2[nH]cnc2n(C)c1=O,inactive,
COS(C)(=O)=O,inactive,

Structure (SMILES),outcome,AC50
CCCCN1C(=O)[C@@H]([C@H](O)C2CCCCC2)NC(=O)C12CCN(Cc1ccc(Oc3ccc(C(=O)O)cc3)cc1)CC2,,32.1 µM (active)
OC(O)(C(F)C(O)(O)C(F)(F)F)C(F)(F)F,inactive,17.6 µM (active)
COc1cc2c(c(OC)c1OC)-c1ccc(OC)c(=O)cc1[C@@H](NC(C)=O)CC2,,1.07 µM (active)
c1ccc2ncccc2c1,inactive,
COc1cc(C(C)C)c2c(c1)S(=O)(=O)N(COc1cc(=O)n3cccc(OCCN4CCCCC4)c3n1)C2=O,,8.31 µM (active)
CCCCCCCCCCCCCCCCOS(=O)(=O)O,inactive,
OC(Cn1cncn1)(Cn1cncn1)c1ccc(F)cc1F,inactive,
OC(CCl)CCl,inactive,
OCc1c[nH]c2ccccc12,,9.29 µM (active)
CNC(C)=O,inactive,
CCCCCCCCCCCCCCO,,36.7 µM (active)
Cc1nccn1-c1ccc(Sc2cccc(C3(C(N)=O)CCOCC3)c2)cc1,,7.74 µM (active)
CCCCCCCC1CCC(=O)O1 (stereo not given),inactive,
c1ccc2c(c1)-c1cccc3c1c-2cc1ccccc13,inactive,
OCc1ccccc1,inactive,
CCn1nc(C)c2c1C(=O)NCC(c1ccc(O)cc1)=N2,inactive,
CC(C)CCCCCCOC(=O)C1CCCCC1C(=O)OCCCCCCC(C)C (stereo not given),inactive,
CCCCOC(=O)c1ccccc1,inactive,
CC1(C)C(=O)N(Cl)C(=O)N1Cl,inactive,
